Test results published in the OligoGym collection.

Molecular target: OTP
Experiment: pooled miR-30 sensor sort-seq; sequence = guide strand
Settings: shRNA
Note: reference of the scale not given here.

For TTTATCTACACAAAACATCCTA, which sensor-assay potency score (higher = more potent) is on record?
Its sensor-assay potency score (higher = more potent) is 0.114.

For TTAAGTTAAAACATATCACAAA, which sensor-assay potency score (higher = more potent) is on record?
Its sensor-assay potency score (higher = more potent) is -1.23.

How did the sensor-assay potency score (higher = more potent) turn out when AACATATCACAAATTGACCAGT was run?
Its sensor-assay potency score (higher = more potent) is -0.538.

TTGACCAGTATGTAACAAGAAT was tested. Which sensor-assay potency score (higher = more potent) did it give?
The sensor-assay potency score (higher = more potent) was -1.1.

TGTCCCTTGAACACGTCCGTGT was tested. Which sensor-assay potency score (higher = more potent) did it give?
The sensor-assay potency score (higher = more potent) was -0.222.

With TTACAAAAGAAAATTTTGCTTA as the sequence, how does the sensor-assay potency score (higher = more potent) read?
The sensor-assay potency score (higher = more potent) was -0.204.

How did the sensor-assay potency score (higher = more potent) turn out when TTATCTACACAAAACATCCTAT was run?
The sensor-assay potency score (higher = more potent) was -0.185.

TTCTACACTCTCACACAGTTGT was tested. Which sensor-assay potency score (higher = more potent) did it give?
Its sensor-assay potency score (higher = more potent) is 0.376.

With TTTCTCTGTACAAAGTTGCAGG as the sequence, how does the sensor-assay potency score (higher = more potent) read?
Its sensor-assay potency score (higher = more potent) is -0.634.

With TTCCTCGTCACATGACTGCTTT as the sequence, how does the sensor-assay potency score (higher = more potent) read?
The sensor-assay potency score (higher = more potent) was -0.353.

Molecular target: OXGR1
Experiment: as above
Settings: shRNA

Which sensor-assay potency score (higher = more potent) does the source give for TTGAGTTCATCCGAACTGGTGA here?
Its sensor-assay potency score (higher = more potent) is 0.378.

With AATAGTATTGAGTTCATCCGAA as the sequence, how does the sensor-assay potency score (higher = more potent) read?
Its sensor-assay potency score (higher = more potent) is -0.145.

With TAATTTTCTTTGCTTGCTCAAG as the sequence, how does the sensor-assay potency score (higher = more potent) read?
The sensor-assay potency score (higher = more potent) was -1.24.

For TTGAAATGGAAGCTGAAGCGGA, which sensor-assay potency score (higher = more potent) is on record?
Its sensor-assay potency score (higher = more potent) is 0.195.

How did the sensor-assay potency score (higher = more potent) turn out when TTGCATCTCACTGTTGAGCAGA was run?
Its sensor-assay potency score (higher = more potent) is -0.0433.

Which sensor-assay potency score (higher = more potent) does the source give for TAATAGTATTGAGTTCATCCGA here?
The sensor-assay potency score (higher = more potent) was -0.637.

For TACAGGTTGAAATGGAAGCTGA, which sensor-assay potency score (higher = more potent) is on record?
Its sensor-assay potency score (higher = more potent) is -0.61.

How did the sensor-assay potency score (higher = more potent) turn out when TTCAGCATAATGATGGTGCTGC was run?
Its sensor-assay potency score (higher = more potent) is 0.6.

Which sensor-assay potency score (higher = more potent) does the source give for TACAACTGCACATCGAGTTTTG here?
Its sensor-assay potency score (higher = more potent) is -0.712.

With TTTCTTTGCTTGCTCAAGGTTC as the sequence, how does the sensor-assay potency score (higher = more potent) read?
The sensor-assay potency score (higher = more potent) was -0.282.

Which sensor-assay potency score (higher = more potent) does the source give for TGAATGATCACACAGTAGCGGA here?
The sensor-assay potency score (higher = more potent) was -1.12.

TTACTTTGCATCTCACTGTTGA was tested. Which sensor-assay potency score (higher = more potent) did it give?
Its sensor-assay potency score (higher = more potent) is 0.106.
